The record followed here is PubChem BioAssay (NCATS).

For assay [1] the following is noted: Ebola virus entry cell assay, ratio channel.
For assay [2] the following is noted: Ebola virus entry reporter assay, green channel fluorescence.
The nature of assay [3]: qHTS assay for measurement of the activity of small molecule inhibitors on Zika virus induced Caspase-3 activity in human astrocytoma cells (AID 1224859).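 Note: plate controls were ZIKV-infected untreated cells for no effect and uninfected cells for full effect.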 To be noted: SNB-19 ZIKV-induced caspase-3/7, luminescence, 6 h; series mostly up to 45.7 µM. The method, boiled down: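 Luminescent caspase-3/7 read-out (30 min reagent, room temperature) in human SNB-19 cells infected 6 h with ZIKV (2 FFU/cell) after 1 h compound pre-incubation; Data were normalised to uninfected and infected wells.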

A short description of assay [4]: qHTS assay to identify small molecule inhibitors of chordoma cells - UCH-1 (AID 1259355). Note: % is set by controls: 0 for no effect and ±100 for the full control effect; nearly all actives have a fitted effect of over 55% in size. To be noted: UCH-1 chordoma viability, CellTiter-Glo, 48 h, combination; series mostly up to 46.1 µM. The method, boiled down:
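Cells (800/well) were seeded and left overnight at 37 C, 5% CO2, then treated with drugs at 15 concentrations plus a combination mix of auranofin, camptothecin, doxorubicin, rubitecan and topotecan. Viability after 48hr was read by CellTiter-Glo luminescence.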
In general terms: qHTS replaces the single test concentration by a dilution series.

Assay [5] in a line: qHTS assay to identify small molecule inhibitors of chordoma cells - UCH-2 (AID 1259356). Note: % is set by controls: 0 for no effect and ±100 for the full control effect. To be noted: UCH-2 chordoma viability, CellTiter-Glo ATP luminescence, 48 h; series mostly up to 46.1 µM.
A short description of assay [6]: qHTS assay for measurement of the activity of small molecule inhibitors on Zika virus induced Caspase-3 activity in human iPSC derived neural progenitor cells (hNPCs) (AID 1224857). Note: % of control where 0% means no effect; nearly all actives have a fitted effect of over 65% in size. To be noted: hNPCs ZIKV-induced caspase-3/7, Caspase-Glo luminescence, 6 h; series mostly up to 45.7 µM. The method, boiled down: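 Percent inhibition of virus-induced caspase-3/7 luminescence (Caspase-Glo), scaled between uninfected cells and Zika-infected cells. hNPCs received compound 1 hr before ZIKV at 2 FFU/cell, with 6 hours infection at 37 C.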

Assay [7] in a line: High-throughput drug toxicity screening in the BPDCN cell line Gen2.2 (AID 1224824; call rule not given here;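 note: cells exposed to compounds for 48 h before reading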). The following applies: Gen2.2 BPDCN cells; at 45.8 µM (top of the series). Summed up: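 Gen2.2, 500 cells/well, phenol red-free RPMI/10% FBS/Pen-Strep; 48 h cpd, 37 °C/5% CO2; CTG lum, 15 min RT. Norm: DMSO = 100%, bortezomib 9.2 uM final = 0%.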
Assay [8] in a line: High-throughput drug toxicity screening in the BPDCN cell line Cal-1 (AID 1224825; call rule not given here). To be noted: Cal-1 BPDCN cell viability, qHTS; at 45.8 µM (top of the series). Summed up: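 Cal-1 cells, 500 per well in phenol-red-free RPMI with 10% FBS, exposed to compounds for 48 hours at 37C, 5% CO2. Viability read by CellTiter-Glo luminescence; percent activity normalized to DMSO (100%) and 9.2 uM bortezomib final (0%).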

Assay [9] can be described thus: qHTS Screen of the MIPE 4.0 Collection Against Ewings Sarcoma (TC71) (AID 1259253).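 Note: 100% = DMSO-treated cells and 0% = medium-only wells without cells; nearly all actives have a fitted effect of over 40% in size.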 To be noted: TC71 Ewing sarcoma viability, CellTiter-Glo, 48 h; series mostly up to 45.8 µM. The method, boiled down: (§1)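 Log-phase cells in RPMI with 5% FBS attached for 4 h, then received compounds as a titration for 48 h at 37C, 5% CO2. Viability was read by CellTiter-Glo luminescence and normalized to DMSO and no-cell wells.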

Assay [10] is described as follows: qHTS Screen of the MIPE 4.0 Collection Against Ewings Sarcoma (EW8) (AID 1259255). Note: potency is the fitted concentration of half-maximal effect; nearly all actives have a fitted effect of over 35% in size. The following applies: EW8 Ewing sarcoma viability, CellTiter-Glo, 48 h; series mostly up to 45.8 µM. The method, boiled down: as §1

Records with an inconclusive call do not appear. For some of these results: Measured potencies and affinities stand elsewhere. Calls of active or inactive are those of the source.

As to `CN1C[C@H]2c3ccccc3Oc3ccc(Cl)cc3[C@@H]2C1`, the AC50 (commonly the concentration at which the activity in the assay is half-maximal) in assay [1] was 17.8 µM (active).
For `COc1cc2c(c(OC)c1OC)-c1ccc(OC)c(=O)cc1[C@@H](NC(C)=O)CC2`, the AC50 in [1] is 0.316 µM (active).
Regarding `Nc1nc2c(ncn2COCCO)c(=O)[nH]1`, the outcome in assay [1] was inactive.
On to `Cc1cc2c(s1)Nc1ccccc1N=C2N1CCN(C)CC1`, for which the outcome in [1] was inactive.
As for `NCC(CC(=O)O)c1ccc(Cl)cc1` (stereo not drawn), the compound was called inactive in [2], in assay [1] and in assay [3]. The Potency result in assay [4] and in assay [5] was “inactive” in each case.
As to `COc1ccc(OC)c(C(O)CNC(=O)CN)c1` (stereo not drawn), the result in [1] was inactive.
Regarding `CC(=O)O[C@]1(C(C)=O)CC[C@H]2[C@@H]3C=C(Cl)C4=CC(=O)[C@@H]5C[C@@H]5[C@]4(C)[C@H]3CC[C@@]21C`, the outcome in assay [1] was inactive.
`CNCCCC1c2ccccc2C=Cc2ccccc21`: in assay [1], the AC50 was 8.91 µM (active).
For the compound `COC(=O)CCc1ccc(OCC(O)CNC(C)C)cc1` (stereo not drawn), in assay [1], the outcome was inactive.
For the compound `Cc1cc(C)cc(OCC2CNC(=O)O2)c1` (stereo not drawn), the result in assay [1] was inactive.
In the case of `CCN(CC)CCN1C(=O)CN=C(c2ccccc2F)c2cc(Cl)ccc21`, the call in [2], in assay [1] and in [3] was inactive. In addition, the Potency entry in assay [6], in assay [4] and in assay [5] was “inactive” throughout.
For `CCC1C(=O)OCC1Cc1cncn1C` (stereo not drawn), the call in assay [2] and in [1] was inactive. The Potency result in assay [6] was “inactive”.
On to `Cc1ccc(-c2nc3ccc(C)cn3c2CC(=O)N(C)C)cc1`, for which the compound was called inactive in assay [2], in [1] and in assay [3]. Moreover, the Potency result in assay [4] and in [5] was “inactive” each time.
With `COc1ccc(C(CN(C)C)C2(O)CCCCC2)cc1` (stereo not drawn), the call in assay [2], in assay [1] and in assay [3] was inactive. Also, in assay [7], the cell viability, % of control (lower = more cytotoxic) is 171%. In addition, in assay [8], the viability (% of control) was 107%. For the same compound, the Potency entry in assay [9], in [4] and in assay [5] was “inactive” in each case. Besides, the Potency in assay [10] is 26.4 µM (active).
Regarding `CCC(COC(=O)c1cc(OC)c(OC)c(OC)c1)(c1ccccc1)N(C)C` (stereo not drawn), the compound was called inactive in assay [2], in [1] and in [3]. The Potency entry in assay [6], in assay [4] and in assay [5] was “inactive” each time.
